VDR inhibitor – vitamin D3 receptor (human) inhibition; P11473; VDR-SRC2-3 peptide fluorescence polarization, 2 h; Potency, µM, for inactives: max response, negative = inhibition, hits mostly inhibitors; actives 0.93% (n = 400,000); AID 504847; further: on the % scale 0 is the no-effect control and ±100 the full control effect
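Measured by FP: displacement of SRC2-3 coactivator peptide from VDR by library compounds, following a two-hour ambient incubation.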
BAZ2B inh – inhibitors of human BAZ2B bromodomain; Q9UIF8; AlphaScreen BAZ2B-H3K14Ac peptide displacement; Potency, µM (top dose mostly 114 µM), for the others: top-dose activity change, negative = inhibition, most hits filed as inhibitors; actives 4.4% (n = 360,000); AID 504333; further: on the % scale 0 is the no-effect control and ±100 the full control effect; nearly all actives have a fitted effect of over 60% in size
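Protein-peptide AlphaScreen: BAZ2B 50 nM, b-H3K14Ac 50 nM, 1x PBS pH 7.4 + 0.01% Tween-20. Preincubation 30 min RT; cpd 30 min RT (top 110 uM); beads 20 min RT, light-protected.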
HP1b binding inh – inhibitors of HP1-beta chromodomain binding to methylated histone tails | P83916 | AlphaScreen HP1-beta / biotin-H3K9me3 peptide binding | Potency, µM (highest dose often 114 µM), without a hit: at the highest dose activity change, negative = inhibition, most hits filed as inhibitors | actives 0.56% (n = 390,000); further: nearly all actives have a fitted effect of over 70% in size
Target sequence (P83916 whole entry, looked up): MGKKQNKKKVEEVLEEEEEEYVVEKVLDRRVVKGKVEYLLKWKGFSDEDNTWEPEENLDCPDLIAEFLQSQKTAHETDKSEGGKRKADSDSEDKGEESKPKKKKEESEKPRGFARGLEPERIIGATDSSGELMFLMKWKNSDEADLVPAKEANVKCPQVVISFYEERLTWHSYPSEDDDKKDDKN
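AlphaScreen: HP1-beta (50 nM) preformed 30 min with biotin-H3(1-18)K9me3 peptide (50 nM) in PBS pH 7.4, 0.01% Tween-20. Compound added for 30 min at RT, then streptavidin donor/nickel chelate acceptor beads (10 ug/mL) for 30 min.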
G9a inh – inhibitors of human histone lysine methyltransferase G9a; AID 504332; actives 8.8% (n = 350,000); Potency, µM (highest dose often 102 µM), inactives show top-dose activity, negative = inhibition, most hits filed as inhibitors; G9a H3K9 monomethylation, AlphaScreen, 2 h; Q96KQ7; further: on the % scale 0 is the no-effect control and ±100 the full control effect; nearly all actives have a fitted effect of over 75% in size
Target sequence (Q96KQ7 913-1193 limits assumed): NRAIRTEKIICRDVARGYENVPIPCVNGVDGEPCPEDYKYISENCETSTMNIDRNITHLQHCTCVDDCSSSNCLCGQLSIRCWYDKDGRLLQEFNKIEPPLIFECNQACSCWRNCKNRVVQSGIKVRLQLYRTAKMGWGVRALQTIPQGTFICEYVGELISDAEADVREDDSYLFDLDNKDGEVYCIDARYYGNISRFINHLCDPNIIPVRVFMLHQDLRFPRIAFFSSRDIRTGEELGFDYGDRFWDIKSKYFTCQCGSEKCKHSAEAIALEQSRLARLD
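Signal arises when biotinylated H3K9 peptide, once monomethylated, bridges streptavidin donor and antibody-captured acceptor beads. Enzyme at 20 nM was preincubated 15 min with test compounds; peptide 500 nM and SAM 20 uM then reacted for 2 h.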
PLK1 PBD block – inhibitors of human PLK1 polo-box domain binding. P53350. Plk1 PBD binding of FITC phosphopeptide, fluorescence polarization. Potency, µM, for inactives: max response, negative = inhibition, most hits filed as inhibitors. actives 2.8% (n = 360,000). AID 720504; further: series mostly up to about 57 µM; on the % scale 0 is the no-effect control and ±100 the full control effect; nearly all actives have a fitted effect of over 65% in size
JMJD2A Tudor inh – inhibitors of human JMJD2A Tudor domain | O75164 | actives 4.4% (n = 390,000) | AlphaScreen JMJD2A-Tudor / H3K4me3 peptide binding | Potency, µM (doses to about 114 µM), for the others: at the highest dose activity change, negative = inhibition, usual class: inhibitors; further: on the % scale 0 is the no-effect control and ±100 the full control effect; nearly all actives have a fitted effect of over 50% in size
The depositor's hits bear a star; ? = inconclusive; · = no result shown; ! = a repeat was not active; [ ] = remark or other dose. Most compounds without a hit are left out; they make up all but 11% or so of the library. The call rests on the fitted dose curve; in most records, active means well fitted curve in the direction sought with a large enough effect; inconclusive means small, poorly fitted or top-dose-only effect, or another doubt; inactive means no such curve, though single readings can be large; an effect the other way counts as inactive or inconclusive. Potency means the concentration at half of the fitted maximal effect.

SMILES	VDR inhibitor	BAZ2B inh	HP1b binding inh	G9a inh	PLK1 PBD block	JMJD2A Tudor inh
CSc1nc(O)c(C(c2ccc(F)cc2)c2c(O)nc(SC)[nH]c2=O)c(=O)[nH]1	?	·	52%	·	?	-3%
COc1ccc2cc(CCNC(=O)C(C)(C)C)c(=O)[nH]c2c1	-17%	10%	26%	-9%	-5%	-13%
S=C(NCCCc1cnc[nH]1)NCCCN(CCc1ccc(Cl)cc1)c1ccc(Br)cn1	-8%	·	?	·	·	45µM*
CC(=O)c1cccc(NC(=O)Nc2ccccc2)c1	15%	10%	54%	21%	-1%	-4%
CCOc1cc(CNCc2ccccc2)ccc1OCC(=O)NC1CCCCC1	-1%	-17%	26%	-6%	2%	-19%
S=c1[nH]ncn1NCc1ccc(Cl)cc1Cl	-6%	-3%	28%	2.8µM*	-10%	32µM*
CN(C)CCN(C(=O)c1ccc(S(=O)(=O)N(C)c2ccccc2)cc1)c1nc2cc3c(cc2s1)OCCO3	2%	?	-11%	40µM*	2%	?
COc1ccc(CNc2ccc([N+](=O)[O-])cc2C)cc1	1%	-38%	22%	-23%	-8%	-27%
Cc1ccc(/C(O)=C/c2nc3cc(C)ccc3oc2=O)cc1	17%	0%	33%	·	-4%	0%
COc1ccc(C(=O)Oc2cc(-c3ccc4c(c3)OCO4)cc(=O)c3c(C)oc(C)c23)cc1	10%	-30%	18%	?	·	-17%
O=c1cc(CN2CCN(c3ccccn3)CC2)nc2sccn12	-7%	-21%	6%	-41%	-17%	-23%
COc1ccc(N2CC(C(=O)Nc3nnc(SCC(=O)NCC4CCCO4)s3)CC2=O)cc1 (configuration not stated)	?	·	4%	·	30µM*	35µM*
CCCC/C=C/[C@H](c1ccccc1)[C@H](CO)Cc1cnc2ccccc2c1	2%	·	25%	·	·	-6%
O=C(CN1C(=O)/C(=C2\SC(=S)N(C3CCS(=O)(=O)C3)C2=O)c2ccccc21)Nc1ccc(F)cc1 (configuration not stated)	-16%	-20%	-24%	20µM*	-10%	-17%
Cc1cccc(C)c1Nc1c(-c2ccc(O)cc2)nc2sccn12	?	40µM*	16µM*	4µM*	·	45µM*
CN(C)CC1(C)Cc2ccsc2C1O (configuration not stated)	-4%	·	17%	·	6%	-1%
N#CC(=C=[N-])c1nc2ccccc2nc1-[n+]1ccccc1	?	-17%	-17%	?	27µM*!	-19%[57.1 µM]
COc1cccc(OC)c1OCCCCCc1c(C)n[nH]c1C	-1%	-8%	33%	50µM*	0%	-4%
O=C(NCCCN1CCCC1=O)C1CCN(S(=O)(=O)c2cccc(Cl)c2Cl)CC1	2%	8%	31%	4%[59 µM]	-18%	-6%
O=C(/C=C/c1ccccc1)NC(=O)c1ccccc1O	-11%	79µM*	24%	?	-10%	?
Cc1cc(C)c(S(=O)(=O)Oc2ccccc2[N+](=O)[O-])c(C)c1	-7%	·	32%	·	2%	-18%
CCCOc1ccc2c3c(c(=O)oc2c1)CCCC3	-6%	2%	21%	38%[59 µM]	7.5µM*	-24%[11.4 µM]
CCSC(C)CC1CC(=O)CC(=O)C1 (configuration not stated)	20%	-5%	22%	56µM*	-12%	-16%
CC(=O)OC1CC[C@@]2(C)C3=CC(=O)[C@]4(C)C(CC5OC6(OCC(C)CC6Br)C(C)C54)C3CC[C@H]2C1 (some centres not stated)	0%	·	·	·	·	·
CC(Oc1ccccc1)C(=O)N1CCN=C1SCc1ccccc1F (configuration not stated)	4%	16%	64%	·	2%	45%

Compound activity as filed in PubChem BioAssay.
